Assay [1] in a line: CEETOX_H295R_MTT_cell_viability: Viability Assessment in the CeeTox HT-H295R MTT Assay (AID 2283718).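 For AC50: curve fitted both ways so AC50 may mark viability loss or gain.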 The procedure, abridged:
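MTT reduction (0.5 mg/ml, 4 h at 37 C; absorbance at 570 and 650 nm) gave viability as background-corrected percent change versus controls. H295R cells had 48 h forskolin (10 uM) prestimulation, then 48 h chemical exposure at 0.1% DMSO.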

Assay [2] in a line: STM_H9_OrnithineISnorm_perc: Stemina devTOX quickPredict H9 human embryonic stem cell (hESC)-based Assay for Ornithine (ORN) Metabolite Biomarker, Normalized (AID 2283712).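 Note: ornithine released into spent medium during last day measured by mass spectrometry.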 The procedure, abridged:
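Cells: undifferentiated H9 hESC. Dosing: 72 h, media replaced every 24 h. Sample: final 24-h conditioned media, 40% acetonitrile. Read: UPLC-HRMS ornithine area vs 13C standard, % DMSO control.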

Assay [3] can be described thus: STM_H9_CystineISnorm_perc: Stemina devTOX quickPredict H9 human embryonic stem cell (hESC)-based Assay for Cystine (CYSS) Metabolite Biomarker, Normalized (AID 2283713). The procedure, abridged:
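Secreted cystine was measured by UPLC-HRMS in H9 hESC medium after 72h compound exposure with 24-hourly replenishment. Values are standard-normalized areas relative to 0.1% DMSO.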

Assay [4] can be described thus: STM_H9_OrnCyssISnorm_ratio: Stemina devTOX quickPredict H9 human embryonic stem cell (hESC)-based Assay for Ornithine (ORN):Cystine (CYSS) Ratio (AID 2283714; active = hit-call score of the fitted dose curve at least 0.9, where 1 is the maximum). The procedure, abridged:
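Steps: H9 hESCs in pluripotent state dosed 72h, medium plus compound renewed every 24h; conditioned medium from the final 24h deproteinized in 40% acetonitrile; ORN and CYSS quantified by UPLC-HRMS with C13 spike-ins; ratio relative to vehicle.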

The nature of assay [5]: Tanguay_ZF_120hpf_ActivityScore_legacy: (Legacy) Oregon State University Tanguay Lab 120 Hour Post-fertilization zebrafish Assay Score for Activity (AID 2283742; active = hit-call score of the fitted dose curve at least 0.9, where 1 is the maximum;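 for AC50: dechorionated Tropical 5D wild-type zebrafish embryos held singly per well; static exposure from 6 hpf until 120 hpf at 28 °C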). The procedure, abridged:
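Embryos are staged, enzymatically dechorionated at 4 hpf, placed individually at 6 hpf, then held in test chemical (0.64% DMSO) at 28C until 120 hpf. Mortality and malformations are scored by brightfield, with non-mortality endpoints skipped for dead embryos.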

Assay [6] relates to Thyroperoxidase (TPO), gene 445522. Nature of the assay: CCTE_Simmons_GUA_TPO: CCTE's Guaiacol Assay for Thyroperoxidase (TPO) Inhibition, Simmons Lab (AID 2283750; active = hit-call score of the fitted dose curve at least 0.9, where 1 is the maximum). The procedure, abridged: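 Porcine thyroid microsomes (25 ug) in 200mM potassium phosphate, preincubated 30 s at 37C with compound (8 concentrations, 5 nM–87.5 uM) and 35mM guaiacol; 1mM H2O2 starts reaction. Absorbance change at 450nm over first 80 s; loss of signal versus DMSO, three replicates.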

The nature of assay [7]: ArunA_CellTiter_hNC: Viability Assessment in the ArunA Biomedical's Oris Neural Crest (hNC) Cell Migration Assay (AID 2283752; active = hit-call score of the fitted dose curve at least 0.9, where 1 is the maximum). The procedure, abridged:
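Viability of embryonic neural crest stem cells from the H9 line is scored 72 h after dosing, with DMSO as negative control and baseline. A drop in CellTiter Aqueous One signal indicates cytotoxicity.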

A short description of assay [8]: ArunA_Migration_hNP: ArunA Biomedical's Oris Neuroprogenitor (hNP) Cell Migration Assay (AID 2283754; active = hit-call score of the fitted dose curve at least 0.9, where 1 is the maximum). The procedure, abridged: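 Human H9-derived hNP1 neuroprogenitors on Matrigel with LIF/bFGF, plated around seeding stoppers for 16 h at 37C; stoppers removed at start of 72 h chemical exposure. Calcein-AM staining, fluorescence 494/517 nm in detection zone; loss-of-signal vs DMSO; cytochalasin D control.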

Assay [9] in a line: ArunA_Migration_hNC: ArunA Biomedical's Oris Neural Crest (hNC) Cell Migration Assay (AID 2283755; active = hit-call score of the fitted dose curve at least 0.9, where 1 is the maximum). The procedure, abridged:
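Human H9-derived neural crest stem cells, 60,000/well on Matrigel, 16 h at 37C, then 72 h chemical exposure after seeding-stopper removal. Migration into detection zone read as calcein-AM fluorescence (ex494/em517), relative to DMSO.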

Assay [10] can be described thus: ArunA_CellTiter_hNP: Viability Assessment in the ArunA Biomedical's Oris Neural Crest (hNC) Cell Migration Assay (AID 2283753; active = hit-call score of the fitted dose curve at least 0.9, where 1 is the maximum). The procedure, abridged: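 H9-derived hNP1 neuroprogenitors, 60,000/well on Matrigel, cultured 16 h, then 72 h chemical exposure in test medium. Cell titer via CellTiter Aqueous One; positive-direction fit vs DMSO.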

Records with an inconclusive call do not appear. Activity calls are given as the source filed them. Rule for the calls, unless noted: active = hit-call score of the fitted dose curve at least 0.9, where 1 is the maximum; inactive = score below 0.9.

Consider `Oc1ccc(I)cc1`, for which, in assay [1], the compound was called inactive.

With `CCOC(=O)c1ccccc1N`, the outcome in assay [1] was inactive.

On to `CCOP(=S)(OCC)SCn1nnc2ccccc2c1=O`, for which, in assay [1], the compound was classed as inactive.

As for `CCC1(c2ccccc2)C(=O)N=C(O)NC1=O` (stereo not given), the AC50 in assay [2] was 0.0967 µM (active). Besides, the result in [3], in assay [4] and in assay [5] was inactive.

As for `N#Cc1c(-c2ccc(Cl)cc2)[nH]c(C(F)(F)F)c1Br`, in assay [1], the half-maximal activity concentration (AC50) is 0.289 µM (active).

Turning to `O=S(=O)(c1ccc(O)cc1)c1ccc(O)cc1`, the compound was called inactive in assay [1].

For `Nc1ccc([N+](=O)[O-])cc1Cl`, the result in assay [1] was inactive.

Turning to `CCCCc1ccc(O)cc1`, the outcome in assay [1] was inactive.

For the compound `c1ccc2c(c1)Nc1ccccc1S2`, the result in assay [2], in [3], in [4], in [1] and in assay [5] was inactive. For the same compound, in assay [6], the AC50 was 100 µM (active).

Regarding `O=C(O)C1C(C(=O)O)C2(Cl)C(Cl)=C(Cl)C1(Cl)C2(Cl)Cl` (stereo not given), the result in assay [2], in [3], in [5], in assay [7], in [8] and in [9] was inactive.

As for `CC(=O)c1ccc(-c2ccccc2)cc1`, the result in [1] was inactive.

As for `CO/N=C(/C(=O)OC)c1ccccc1COc1ccccc1C`, the concentration at half-maximal activity (AC50) in assay [1] was 5.04 µM (active).

With `O=[N+]([O-])c1ccccc1`, the outcome in assay [2], in assay [3] and in [5] was inactive.

With `O=P(Oc1ccccc1)(Oc1ccccc1)Oc1ccccc1`, the result in assay [2], in [3], in [1], in [5], in assay [7] and in assay [10] was inactive. The result in assay [8] was inactive.

As for `CCCCOCCOP(=O)(OCCOCCCC)OCCOCCCC`, the call in assay [1] was inactive.

For `CC(C)Nc1ccc(Nc2ccccc2)cc1`, the outcome in [1] was inactive.

With `CCCCC(CC)COP(=O)(Oc1ccccc1)Oc1ccccc1` (stereo not given), the outcome in assay [2], in assay [3], in [4], in assay [7], in assay [10] and in assay [8] was inactive. Moreover, in assay [9], the result was inactive.

In the case of `COP(N)(=S)OC`, in assay [1], the compound was called inactive.

As to `CCC(C)(C)c1ccc(O)cc1`, the concentration at half-maximal activity (AC50) in [2] is 78.2 µM (active); in assay [4] it was 40.1 µM (active); in assay [5] it was 21.3 µM (active). For the same compound, the outcome in assay [3] and in assay [1] was inactive.

The record behind these values is PubChem BioAssay (EPA / NIEHS).
